Consider four compounds from PubChem BioAssay (NCATS).

In assay [1] the test system is Zika virus NS2B-NS3 protease (linked construct). The experiment in a line: Primary screen NINDS Rhodamine qHTS for Zika virus inhibitors (AID 1347160). Further: on the % scale 0 is the no-effect control and ±100 the full control effect; nearly all actives have a fitted effect of over 55% in size. An outline of the steps:
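Enzyme (25 nM, linked NS2B-NS3) was preincubated 15 min with compound in 10 mM Tris-HCl pH 8.0, 0.01% Tween 20. Rhodamine110 substrate (1.5 microM) was then added and fluorescence read at start and after 15 min.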

Assay [2] addresses Calcium and integrin-binding protein 1 (Homo sapiens) (UniProt Q99828). The experiment in a line: Primary qHTS for Identification of Calcium Integrin Binding Protein 1 (CIB1) Competitor (AID 1508620).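 Further: GST tagged CIB1 binding a fluorescein labelled alphaIIb integrin peptide tracer; top concentration of the series differs between compounds; on the % scale 0 is the no-effect control and ±100 the full control effect.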 An outline of the steps:
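CIB1-GST (1 uM final) and compound incubated 15 min at room temperature before adding FITC-alphaIIb peptide tracer (100 nM final). Competition for binding read by fluorescence polarization (ex 480, em 540) after another 15 min at room temperature.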
Background: Quantitative high-throughput screening tests each substance at several concentrations.

Assay [3] can be described thus: Primary qHTS for inhibitors of nuclear receptor binding SET domain protein 2 (NSD2) in an isogenic RCH-ACV NSD2 p.E1099K mutant (9B) (AID 1645876). Further: nearly all actives have a fitted effect of over 70% in size. Further: potency means the concentration at half of the fitted maximal effect.
In assay [4] the target is Glutathione peroxidase 1 (Homo sapiens) (UniProt P07203). Nature of the assay: Primary qHTS Assay for Inhibitors of Recombinant Selenoprotein Glutathione Peroxidase 1 (GPX1) (AID 1845191). Further: nearly all actives have a fitted effect of over 65% in size. An outline of the steps:
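NADPH consumption tracked by fluorescence at 340/450 nm between t=0 and t=15 min, room temperature. Final mix: 10 nM GPX1, 100 nM glutathione reductase, 1 mM GSH, 0.5 mM NADPH, 0.5 mM cumene hydroperoxide, 0.01% BSA; 30 min compound–enzyme preincubation.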

Assay [5] deals with Phospholipid hydroperoxide glutathione peroxidase GPX4 (Homo sapiens) (UniProt P36969). Nature of the assay: Primary qHTS Assay for Inhibitors of Recombinant Selenoprotein Glutathione Peroxidase 4 (GPX4) (AID 1845192). Further: nearly all actives have a fitted effect of over 65% in size. In a few lines: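 NADPH consumption followed by fluorescence at 340/450 nm, t=0 and after 15 min at room temperature. Reaction started with cumene hydroperoxide (0.5 mM final) after 30 min compound–GPX4 preincubation; final 200 nM GPX4, 100 nM GR, 1 mM GSH, 0.5 mM NADPH.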

Assay [6] deals with Luciferin 4-monooxygenase (Photinus pyralis) (UniProt P08659). Nature of the assay: Primary firefly luciferase (FLuc) qHTS assay for identification of artifact compounds. (AID 1845220). Further: nearly all actives have a fitted effect of over 60% in size. As to conditions: outcome: dose series up to 54.1 µM unless noted. In a few lines:
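Compounds sat 15 min at room temperature with 10 uM luciferin and 10 uM ATP (pH 7.6 Tris acetate). Firefly luciferase (10 nM final) was then added, and luminescence was read 5 min later. Data normalized to no-enzyme and DMSO controls were Hill-fitted.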

In assay [7] the test system is Nanoluciferase (engineered Oplophorus gracilirostris luciferase). The experiment in a line: Primary Nanoluciferase (NLuc) qHTS assay for identification of artifact compounds. (AID 1845222).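 Further: 0% = DMSO and -100% = no enzyme.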 In a few lines: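 Luminescence from secreted NLuc (filtered, 1:55-diluted S16 cell medium) read 5 min after Nano-Glo substrate; compounds preincubated 15 min, RT. Hill fits of inhibition normalized to DMSO and no-enzyme.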

The next assay concerns CRL-7250. Nature of the assay: Cytotoxic Profiling of Annotated Libraries Using Quantitative High-Throughput Screening (AID 1296008). Further: nearly all actives have a fitted effect of over 60% in size. Further: potency means the concentration at half of the fitted maximal effect. On max response: on the % scale 0 is the no-effect control and ±100 the full control effect. As to conditions: Five cell lines viability, CellTiter-Glo ATP luminescence, 48-72 h; max response: active compounds read low. In a few lines:
(§1)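 Cytotoxicity was measured as CellTiter-Glo ATP luminescence, read after 10 min at room temperature. Compound treatment of the cells lasted 48 or 72 hr at 37 degrees Celsius in a qHTS format.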
A general note: Cellular ATP, detected with luciferase, serves as a proxy for viable cell number.

In a further assay the test system is HEK293. The assay is described as above. As to conditions: Five cell lines viability, CellTiter-Glo ATP luminescence, 48-72 h; max response: active compounds read low. An outline of the steps: as §1
The subject of the next assay is HaCat. The description is as above. The conditions noted are these: Five cell lines viability, CellTiter-Glo ATP luminescence, 48-72 h; max response: active compounds read low. In a few lines: as §1
Another assay deals with NIH3T3. Described as above. The conditions noted are these: Five cell lines viability, CellTiter-Glo ATP luminescence, 48-72 h; max response: active compounds read low. In a few lines: as §1
The test system of a further assay is C33A. Nature of the assay: Primary qHTS to identify gynecologic anti-cancer compounds using libraries of approved drugs and bioactive compounds (AID 1345084). Further: nearly all actives have a fitted effect of over 55% in size. Further: potency means the concentration at half of the fitted maximal effect. The conditions noted are these: Gynecologic cancer cell panel viability, ATPlite luminescence, 48 h; series mostly up to 57.5 µM. In a few lines:
(§2)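 Cells, 1,000 per well, were allowed to settle for 16 h at 37 C before compound addition. Five concentrations were tested for 48 h, and viability was read by ATPlite luminescence after 15 min at room temperature.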

Another assay relates to Es-2. The assay is described as above. As to conditions: Gynecologic cancer cell panel viability, ATPlite luminescence, 48 h; series mostly up to 57.5 µM. An outline of the steps:
as §2

For another assay, the system named is Hek293T. The assay is described as above. The conditions noted are these: Gynecologic cancer cell panel viability, ATPlite luminescence, 48 h, control line for the selectivity index; series mostly up to 57.5 µM. An outline of the steps: as §2
The test system of a further assay is OV90. The assay is described as above. As to conditions: Gynecologic cancer cell panel viability, ATPlite luminescence, 48 h; series mostly up to 57.5 µM. In a few lines:
as §2

For the next assay, the system named is PA-1. The description is as above. The conditions noted are these: Gynecologic cancer cell panel viability, ATPlite luminescence, 48 h; series mostly up to 57.5 µM. An outline of the steps:
as §2

In another assay the test system is Tov-21-G. The description is as above. The conditions noted are these: Gynecologic cancer cell panel viability, ATPlite luminescence, 48 h; series mostly up to 57.5 µM. In a few lines: as §2
The next assay has as its system Tov112D. The description is as above. As to conditions: Gynecologic cancer cell panel viability, ATPlite luminescence, 48 h; series mostly up to 57.5 µM. In a few lines: as §2
A further assay deals with CASKI. The assay is described as above. As to conditions: Gynecologic cancer cell panel viability, ATPlite luminescence, 48 h; series mostly up to 57.5 µM. An outline of the steps: as §2
The next assay deals with JEG-3. The description is as above. As to conditions: Gynecologic cancer cell panel viability, ATPlite luminescence, 48 h; series mostly up to 57.5 µM. In a few lines:
as §2

A number with no mark means an inactive call. Records with an inconclusive call do not appear. Active and inactive are the calls of the source. The call rests on the fitted dose curve; in most records, active means well fitted curve in the direction sought with a large enough effect; inconclusive means small, poorly fitted or top-dose-only effect, or another doubt; inactive means no such curve, though single readings can be large; an effect the other way counts as inactive or inconclusive.

Phospholipid hydroperoxide glutathione peroxidase GPX4 (Homo sapiens), sequence (P36969 whole entry, looked up): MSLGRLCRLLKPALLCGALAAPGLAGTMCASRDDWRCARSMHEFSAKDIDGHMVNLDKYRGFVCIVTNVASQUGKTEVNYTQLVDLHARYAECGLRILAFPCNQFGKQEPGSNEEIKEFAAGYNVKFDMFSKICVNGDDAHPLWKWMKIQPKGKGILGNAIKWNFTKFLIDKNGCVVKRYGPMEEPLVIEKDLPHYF
Calcium and integrin-binding protein 1 (Homo sapiens), sequence (Q99828 whole entry, looked up): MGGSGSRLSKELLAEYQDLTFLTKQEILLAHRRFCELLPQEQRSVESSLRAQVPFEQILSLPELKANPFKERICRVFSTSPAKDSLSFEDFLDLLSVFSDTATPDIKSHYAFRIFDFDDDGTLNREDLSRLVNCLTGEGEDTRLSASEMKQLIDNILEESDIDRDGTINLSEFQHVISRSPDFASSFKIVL
Glutathione peroxidase 1 (Homo sapiens), sequence (P07203 whole entry, looked up): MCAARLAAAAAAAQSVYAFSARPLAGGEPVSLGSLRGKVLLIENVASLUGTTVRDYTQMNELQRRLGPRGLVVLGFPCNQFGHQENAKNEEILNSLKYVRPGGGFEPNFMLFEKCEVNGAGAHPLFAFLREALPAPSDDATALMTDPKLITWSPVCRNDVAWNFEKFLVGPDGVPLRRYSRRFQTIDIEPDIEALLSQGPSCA

As for `COC1CC(O[C@H]2CC[C@]3(C)C4CC[C@]5(C)[C@@H](C6=CC(=O)OC6)[C@@H](OC(C)=O)C[C@]5(O)C4CC[C@@H]3C2)OC(C)C1O` (stereo not given in full), the Potency entry in assay [1], in assay [2], in assay [4], in assay [5] and in assay [7] was “inactive” each time. Further, the Potency in assay [3] is 0.224 µM (active); with CRL-7250, 0.317 µM (active); in the assay on HEK293, 0.502 µM (active); in the assay on HaCat, 0.796 µM (active); with C33A, 0.891 µM (active); with Es-2, 0.891 µM (active). Also, the Potency with Hek293T is 1 µM (active); in the assay with OV90 it was 3.16 µM (active); in the assay on PA-1 it was 0.891 µM (active); in the assay on Tov-21-G, 0.708 µM (active); in the assay with Tov112D, 0.251 µM (active). Further, in [6], the outcome was inactive. Moreover, the max response in the assay on NIH3T3 was -14.3%.
As for `CO[C@H]1[C@H](O)[C@H](O[C@H]2CC[C@]3(C=O)C4CC[C@]5(C)[C@H](C6=CC(=O)OC6)CC[C@]5(O)C4CC[C@@H]3C2)O[C@@H](C)[C@@H]1O` (stereo not given in full), the Potency entry in [1], in assay [2], in [4] and in [7] was “inactive” throughout. Further, the Potency in [3] is 0.0159 µM (active); in the assay with CRL-7250 it was 0.0282 µM (active); in the assay with HEK293 it was 0.0502 µM (active); in the assay on HaCat, 0.126 µM (active); in the assay with C33A it was 0.0891 µM (active); in the assay on CASKI, 0.224 µM (active). Further, the Potency is 0.1 µM (active) with Es-2, 0.126 µM (active) in the assay with Hek293T, 0.282 µM (active) with OV90 and 0.0316 µM (active) with Tov-21-G. Moreover, the max response in the assay with NIH3T3 was -5%.
`C[C@@H]1[C@H](O)[C@@H](C)/C=C/C=C/CC/C=C/C=C/C=C/C=C/[C@H](O[C@H]2O[C@@H](C)[C@H](O)[C@@H](N)[C@H]2O)C[C@@H]2O[C@](O)(C[C@@H](O)[C@H](O)CC[C@@H](O)C[C@@H](O)C[C@@H](O)CC(=O)O[C@H]1C)C[C@H](O)[C@H]2C(=O)O`: the Potency result (in assay [2]; in [3]; in [4]; in assay [5]; in assay [7]; with C33A) was “inactive” throughout. Also, the Potency entry in the assay with CASKI, with Es-2, in the assay on Hek293T, in the assay on JEG-3, in the assay on OV90 and with PA-1 was “inactive” each time. Moreover, the Potency entry in the assay with Tov-21-G and in the assay on Tov112D was “inactive” each time. Besides, the call (in assay [6]; with HaCat) was inactive. The values for the max response in the assay on CRL-7250 and with HEK293 were -12.4% and 0.0089%, respectively.
Consider `CC(=O)OC[C@]12C[C@H](O)C(C)=C[C@H]1O[C@@H]1[C@H](O)[C@@H](O)[C@@]2(C)[C@]12CO2`, for which the Potency entry in assay [1], in assay [2], in assay [4], in [5] and in assay [7] was “inactive” in each case. Besides, the Potency is 0.898 µM (active) in assay [3]; 4.04 µM (active) in the assay on CRL-7250; 1.01 µM (active) in the assay with HEK293; 10.1 µM (active) in the assay with HaCat; 1.43 µM (active) in the assay on NIH3T3; 5.62 µM (active) with C33A. In addition, the Potency is 7.94 µM (active) in the assay on CASKI; 6.31 µM (active) in the assay on Es-2; 1.78 µM (active) in the assay with Hek293T; 12.6 µM (active) with OV90; 2 µM (active) in the assay with PA-1; 8.91 µM (active) in the assay with Tov-21-G. Moreover, the Potency with Tov112D is 10 µM (active). Besides, in assay [6], the compound was classed as inactive.
